# Assay outcomes from PubChem BioAssay.
# Ecoli rRNA inh – reduced GFP signal of wild-type E. coli, primary screen, bacterial rRNA inhibitor project, GFP/RFP fluorescence, OD600, single point; E. coli WT GFP vs humanized-ribosome RFP mutants, 24 h; active compounds read low; DMSO median 0, no signal -100; GFP signal change (wild-type ribosome), % (test concentration not listed); hit rate 1.6% among 350,000; AID 720706, 2013;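 active = significant combined selectivity score with lowered wild-type GFP, culture density cut under 30%, mutant RFP and density less affected; inactive = any of these conditions unmet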
# Wnt bcat act – Wnt/beta-catenin pathway activators, primary screen, cell-based, plate reader, single point. AID 743398, 2014. Wnt/beta-catenin reporter cell assay, activator. hit rate 1.2% among 300,000. activation, % at 9.35 µM; in the data active = activation above about 30%, passing the limit was not always enough; inconclusive = no clear call, values can overlap the other calls;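 also: 0% = neutral control wells and 100% = positive control wells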
# MITF TRPM1 HTS – activators of MITF-driven TRPM1 promoter reporter, primary screen, cell-based, SK-MEL-5, luciferase, single point; SK-MEL-5 TRPM1-promoter luciferase, 24 h; % of positive control, neutral wells = 0; activation, % at 12.5 µM; hit rate 0.75% among 300,000; AID 588334, 2011;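 active = mean activation of at least 80% with every replicate also reaching 80%; inconclusive = mean reaches 80% but some replicate falls short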;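 also: 0% = neutral control wells and 100% = parthenolide positive control wells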
# AF4-AF9 inh – inhibitors of AF4 peptide binding to AF9, primary screen, biochemical, AlphaScreen, biotin-AF4 peptide, FLAG-AF9, single point; inhibition, % at 10 µM; AID 651704, 2012; hit rate 0.47% among 350,000;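 active = every replicate reaching a set inhibition limit, whatever the replicate mean, cut at about 25% in these data; inconclusive = mean inhibition reaches that limit but some replicates miss it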;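 also: 0% = plate neutral control median and 100% = total signal loss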
# Target sequence (P42568 whole entry, looked up): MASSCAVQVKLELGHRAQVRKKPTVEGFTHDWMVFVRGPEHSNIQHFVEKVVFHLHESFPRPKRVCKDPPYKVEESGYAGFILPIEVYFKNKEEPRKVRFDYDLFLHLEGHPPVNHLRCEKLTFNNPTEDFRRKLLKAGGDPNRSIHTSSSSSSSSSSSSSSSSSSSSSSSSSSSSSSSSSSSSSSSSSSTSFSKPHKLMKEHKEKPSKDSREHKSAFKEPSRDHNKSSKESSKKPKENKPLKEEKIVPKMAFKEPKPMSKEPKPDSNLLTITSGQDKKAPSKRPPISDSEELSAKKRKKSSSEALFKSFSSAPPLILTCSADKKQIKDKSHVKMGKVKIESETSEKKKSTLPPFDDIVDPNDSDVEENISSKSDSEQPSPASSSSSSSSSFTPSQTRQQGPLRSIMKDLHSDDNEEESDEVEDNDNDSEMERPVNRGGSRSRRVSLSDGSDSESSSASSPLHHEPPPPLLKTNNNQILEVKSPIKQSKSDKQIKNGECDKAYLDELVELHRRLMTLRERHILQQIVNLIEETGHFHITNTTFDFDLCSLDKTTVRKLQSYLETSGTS
# esBAF inh – Bmi1 luciferase reporter increase in mESCs, primary screen, esBAF inhibitor project, mouse ES cells, Bmi1 luciferase knock-in, single point; 24 h; 100% = twice the neutral-well signal; reporter increase, % at 12.5 µM; hit rate 2% among 350,000; AID 602393, 2012; in the data active = activation above about 40%; inconclusive = no clear call, values can overlap the other calls;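 also: 0% = median of the plate's neutral control wells and 100% = double that signal; a rise in the Bmi1 reporter signal indicates esBAF inhibition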
# Active calls of the source: *; ? = inconclusive; . = no result shown. Most compounds without a hit are left out; they make up all but 3.7% or so of the library.
SMILES,Ecoli rRNA inh,Wnt bcat act,MITF TRPM1 HTS,AF4-AF9 inh,esBAF inh
Cc1cc(Br)ccc1SCC(=O)OCC(=O)NCc1ccco1,-17.7*,3.3,9.5,-2.1,.
COc1ccccc1NC(=O)c1c(C)nn(-c2ccccc2)c1Cl,-35.6*,0.4,0.4,4.4,16.5
N#Cc1nc(-c2cccs2)oc1N1CCN(c2ccccc2)CC1,.,.,8.3,.,-1.5
O=C(NCCc1ccccc1)c1cccc(NC(=O)C2CCC2)c1,-16.4,7.3,43.3,-3.0,57.2*
CCOC(=O)C1(Cc2ccccc2Cl)CCN(Cc2csc(C(C)=O)c2)CC1,-22.8*,-1.1,18.9,3.8,-5.1
Nc1ccc(C(=O)OCc2nc3c(ccc4ccccc43)[nH]2)cc1,.,13.0,45.1,.,78.8*
O=C(Nc1ccccc1)N1C[C@@H]2[C@H](c3ccccc31)[C@@H](CO)N2C(=O)c1ccccn1,0.3,.,.,-5.3,2.2
CCCCCN(C(=O)CCC(=O)OCc1ccccc1C)c1c(N)n(CCCC)c(=O)[nH]c1=O,3.9,-3.1,0.8,-13.1,2.1
COC(=O)C1CCN(C(=O)C2CC(=O)N(c3ccc(C)c(Cl)c3)C2)CC1 (stereo not given),-3.5,17.0,46.6,5.9,56.2*
Cc1ccc(-n2nc(C(=O)NN)c(C)c(C#N)c2=O)cc1Cl,0.8,16.1,-12.8,0.3,-26.6
CC(C)C[C@@H](C(=O)NC1CC1)N1C(=O)N2CCc3c([nH]c4ccccc34)[C@@]2(C)C1=O,3.1,0.5,-5.6,7.2,0.7
Cc1ccc(CC2CC(=O)N(c3ccncc3)C2=O)cc1 (stereo not given),.,2.6,-0.7,.,-1.5
C[C@H]1CCCCO[C@H](CN(C)Cc2ccc3c(c2)OCO3)[C@@H](C)CN([C@@H](C)CO)C(=O)c2cc(NS(=O)(=O)c3ccccc3)ccc2O1,0.3,.,.,2.1,1.2
COc1ccc2c3c([nH]c2c1)[C@H](CO)N(C(=O)c1cccc(F)c1)CC31CCN(C(C)=O)CC1,-0.5,.,.,.,.
CCn1c(COc2ccccc2)nc2ccccc21,.,-4.7,25.8,.,58.0*
COc1cc(OC)c(C(=O)OCCCOC(=O)c2cc(OC)c(OC)cc2OC)cc1OC,-4.9,-0.7,-0.8,-3.1,.
Cc1cccc(C)c1NC(=O)CN(C)C(=O)c1ccc(COc2ccccc2)cc1,-22.1,2.7,26.1,1.7,43.3*
Cc1cc(OCc2cc(C(=O)NC(C)c3c(C)nn(C)c3C)no2)cc(C)c1Cl (stereo not given),-3.6,1.1,46.1,2.1,82.6*
C[C@H](CO)N1C[C@H](C)[C@H](CN(C)Cc2ccc(Oc3ccccc3)cc2)Oc2c(NC(=O)Nc3ccc4c(c3)OCO4)cccc2C1=O,-0.6,.,.,7.7,-7.0
Clc1ccccc1OCCCCN1CCCCC1,9.9,-1.4,10.8,-1.4,-3.8
Cc1noc(C)c1COC(=O)c1ccc(-c2nc3ccccc3s2)s1,.,.,62.4,.,65.3*
Cc1ccc(-c2[nH]c(=S)[nH]c(=O)c2C#N)cc1,-0.1,-2.3,13.3,-1.5,0.3
CC1(C)CN=c2s/c(=C\c3ccc(Cl)cc3)c(=O)n2C1,-6.8,-0.9,117.1*,1.8,12.9
S=C(NCC1CCCO1)Nc1ccc(Cl)cc1Cl (stereo not given),.,?,10.4,.,49.0*
Cc1ccc(NC(=O)CCC(=O)c2cccs2)cc1,.,40.9*,.,.,6.0
SMILES,Ecoli rRNA inh,Wnt bcat act,MITF TRPM1 HTS,AF4-AF9 inh,esBAF inh
CSc1cccc(NC(=S)N(CCCN2CCC(C)CC2)Cc2cccs2)c1,-19.0*,-2.0,-0.3,12.1,8.3
COc1ccccc1C(=O)Nc1nsc(-c2ccccc2)n1,-22.1,?,?,-4.6,45.6*
COc1ccccc1C(=O)Nc1ccc(NC(=O)C2CCCCC2)nc1,7.2,1.1,25.0,-5.4,12.2
COCCNc1ncnc2c1ncn2[C@H]1CN(Cc2cccs2)C[C@@H](CO)O1,13.5,-3.1,.,-0.4,-5.1
CCOc1ccc(N=C2SCC(=O)N2CC)cc1,2.7,-0.2,-0.5,-15.1,9.4
Cc1ccc(CNC(=O)CNC(=S)N(Cc2ccccc2)Cc2ccccc2F)cc1,-29.5*,-1.2,6.6,0.6,.
O=C(Cn1nnc(-c2cccc(C(F)(F)F)c2)n1)NC(=O)NCc1ccco1,.,.,-5.2,.,-5.7
COc1ccc(CN(C)C[C@H]2Oc3ccc(NS(=O)(=O)c4cn(C)cn4)cc3CC(=O)N([C@H](C)CO)C[C@H]2C)cc1,5.0,.,.,-2.2,-7.1
Cc1ccnc(NC(=S)NC(=O)c2cccs2)c1,.,34.3*,65.2,2.1,.
COc1ccc(Cc2c(-c3ccc(F)cc3)nc3ccc(C)cn23)c(C)c1,9.5,0.2,.,0.0,.
CC(C)(C)C1CCc2c(C(=O)NNC(=O)/C=C/C(=O)O)csc2C1 (stereo not given),.,-3.8,-5.1,.,.
CCOC(=O)c1sc(=NC(=O)CCSc2ccccc2)n(C)c1C,1.2,26.5,113.5*,-2.8,.
Cc1ccccc1C(=O)NC(CC(C)C)C(=O)Nc1ccc(S(N)(=O)=O)cc1 (stereo not given),-24.1*,-2.3,0.4,1.0,.
O=C(NC(=S)NCC1CCCO1)c1ccccc1 (stereo not given),13.1,0.5,11.1,2.4,1.2
COc1ccc(/C=C/C(=O)NC(C)CCc2ccccc2)cc1 (stereo not given),.,.,-4.0,.,-1.8
CN(CC(=O)Nc1cccc(F)c1)C(=O)c1cccc(-n2cccc2)c1,1.1,-2.5,-6.1,7.6,-2.4
COc1ccc(CN=Cc2c(O)[nH]c3ccccc23)cc1,-9.3,3.0,12.4,4.1,.
CO[C@H]1CN(C)C(=O)c2ccc(NC(=O)C3CC3)cc2OC[C@H](C)N(Cc2nccs2)C[C@H]1C,-3.2,.,.,-0.1,0.0
CN(C)CCNC(=O)c1ccc2c(=O)n(Cc3ccc(Cl)cc3)c(=S)[nH]c2c1,-29.2,-1.7,18.9,6.5,9.2
C[C@@H]1CCCCO[C@@H](CN(C)S(=O)(=O)c2cccs2)[C@@H](C)CN([C@@H](C)CO)C(=O)c2cc(NC(=O)CCC(F)(F)F)ccc2O1,0.0,.,.,-0.7,5.2
Cc1ccc(NC(=O)Nc2ccc3c(c2)nc(C)n3C)cc1,7.1,.,9.5,-0.8,.
O=C(CSC1CCc2ccccc21)NN=Cc1ccco1 (stereo not given),4.2,-2.8,.,9.3,.
COc1nc(-c2ccccc2)ccc1-c1noc(-c2ccccc2)n1,.,-5.3,57.8,.,43.7*
O=C(c1cc2cc(Cl)cc(Cl)c2oc1=O)N1CCOCC1,.,.,-10.4,.,1.2
Oc1ccc(/C=N/NC(=S)NCC2CCCO2)cc1 (stereo not given),.,.,8.6,.,5.0
CC(C)CCNC(=O)C1CC(c2cccc([N+](=O)[O-])c2)=NO1 (stereo not given),-1.1,1.6,1.5,-0.9,6.2
c1ccc(N=NC2=NN(c3ccccc3)CS2)cc1,-29.5*,53.6*,.,3.2,.
CC1CCN(CCCn2c(SCC(=O)Nc3ccccc3Cl)nc3ccccc3c2=O)CC1,-33.0*,-2.0,13.1,9.0,.
